In PubChem BioAssay AID1159580 (chemical genetic matrix, 2015):
In all, about 5,500 compounds went through this assay and about 2,000 (36%) were called active. Inconclusive results (about 18%) are left out. Cut-off read from the data, not from the text of the source: active = normalized growth mostly below about 0.91 (no sharp cut-off); inconclusive = no clear call, values can overlap the other calls; inactive = mostly above about 0.92. The list shows a part of the results.

Test: chemical genetic growth profiling, strain panel (AID 1159580);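 note: tested at 20 µM; growth read once vehicle control cultures reached saturation at 30 °C; 1 = growth at the plate median or of vehicle wells; lower values mean less growth of the strain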
Details: S. cerevisiae deletion strains, growth OD
[1] = locus YAR019C, strain CDC15, hits give low values
[2] = locus YBL105C, strain PKC1, hits give low values
[3] = locus YBR135W, strain CKS1, hits give low values
[4] = locus YBR136W, strain MEC1, hits give low values
[5] = locus YBR160W, strain CDC28, hits give low values
[6] = locus YDL017W, strain CDC7, hits give low values
[7] = locus YDL028C, strain MPS1, hits give low values
[8] = locus YDL101C, strain DUN1, hits give low values
[9] = locus YDL108W, strain KIN28, hits give low values
[10] = locus YDL132W, strain cdc53, hits give low values
[11] = locus YDL214C, strain PRR2, hits give low values
[12] = locus YDR052C, strain DBF4, hits give low values
[13] = locus YDR054C, strain cdc34, hits give low values
[14] = locus YDR226W, strain ADK1, hits give low values
[15] = locus YDR477W, strain SNF1, hits give low values
[16] = locus YER123W, strain YCK3, hits give low values
[17] = locus YER133W, strain GLC7, hits give low values
[18] = locus YFL009W, strain cdc4, hits give low values
[19] = locus YFL029C, strain CAK1, hits give low values
[20] = locus YFR003C, strain YPI1, hits give low values
[21] = locus YFR019W, strain FAB1, hits give low values
[22] = locus YFR028C, strain CDC14, hits give low values
[23] = locus YGR040W, strain KSS1, hits give low values
[24] = locus YGR052W, strain FMP48, hits give low values
[25] = locus YGR092W, strain DBF2, hits give low values
[26] = locus YHR030C, strain SLT2, hits give low values
[27] = locus YHR079C, strain IRE1, hits give low values
[28] = locus YHR082C, strain KSP1, hits give low values
[29] = locus YHR205W, strain SCH9, hits give low values
[30] = locus YIL147C, strain SLN1, hits give low values
[31] = locus YJL095W, strain BCK1, hits give low values
[32] = locus YJL128C, strain PBS2, hits give low values
[33] = locus YJL157C, strain FAR1, hits give low values
[34] = locus YJR016C, strain ILV3, hits give low values
[35] = locus YJR066W, strain TOR1 (second series), hits give low values
[36] = locus YJR066W, strain TOR1, hits give low values
[37] = locus YKL048C, strain ELM1, hits give low values
[38] = locus YKL067W, strain YNK1, hits give low values
[39] = locus YKL101W, strain HSL1, hits give low values
[40] = locus YKL193C, strain SDS22, hits give low values
[41] = locus YKL203C, strain TOR2, hits give low values
[42] = locus YLR113W, strain HOG1, hits give low values
[43] = locus YLR133W, strain CKI1, hits give low values
[44] = locus YLR403W, strain SFP1, hits give low values
[45] = locus YML070W, strain DAK1, hits give low values
[46] = locus YMR001C, strain CDC5, hits give low values
[47] = locus YMR205C, strain PFK2 (second series), hits give low values
[48] = locus YMR277W, strain FCP1, hits give low values
[49] = locus YNL006W, strain LST8, hits give low values
[50] = locus YNL020C, strain ARK1, hits give low values
[51] = locus YNL161W, strain CBK1, hits give low values
[52] = locus YNL183C, strain NPR1, hits give low values
[53] = locus YNL207W, strain RIO2, hits give low values
[54] = locus YNL222W, strain SSU72, hits give low values
[55] = locus YNL307C, strain MCK1 (second series), hits give low values
[56] = locus YOL078W, strain AVO1, hits give low values
[57] = locus YOL136C, strain PFK27, hits give low values
[58] = locus YOR061W, strain CKA2, hits give low values
[59] = locus YOR119C, strain RIO1, hits give low values
[60] = locus YOR231W, strain MKK1, hits give low values
[61] = locus YOR329C, strain SCD5, hits give low values
[62] = locus YPL031C, strain PHO85, hits give low values
[63] = locus YPL153C, strain RAD53, hits give low values
[64] = locus YPL204W, strain HRR25, hits give low values
[65] = locus YPL209C, strain IPL1, hits give low values
[66] = locus YPL256C, strain CLN2, hits give low values
[67] = locus YPR025C, strain CCL1, hits give low values
[68] = locus YPR106W, strain ISR1, hits give low values
[69] = locus YPR111W, strain DBF20, hits give low values
[70] = strain NNK1, hits give low values
[71] = strain TSCII, hits give low values

Measured: normalized growth

CSc1sc(C(=O)Sc2ccccc2)cc1S(=O)(=O)C(C)C
inactive: [1] 0.994 | [2] 0.997 | [3] 0.995 | [4] 0.991 | [5] 1 | [6] 0.995 | [7] 0.996 | [8] 1 | [9] 0.999 | [10] 0.983 | [11] 0.962 | [12] 0.993 | [13] 0.976 | [14] 1 | [15] 0.966 | [16] 0.902 | [17] 0.958 | [18] 0.979 | [19] 0.983 | [20] 0.994 | [21] 0.987 | [22] 0.992 | [23] 0.956 | [24] 0.927 | [25] 0.95 | [26] 0.997 | [27] 1 | [28] 0.988 | [29] 0.911 | [30] 0.99 | [31] 0.937 | [32] 0.937 | [33] 0.941 | [34] 0.988 | [35] 0.971 | [36] 1 | [37] 0.953 | [38] 0.961 | [39] 0.94 | [40] 0.992 | [41] 1.02 | [43] 0.955 | [44] 0.945 | [45] 0.93 | [46] 0.985 | [47] 0.966 | [48] 0.979 | [49] 0.997 | [50] 0.961 | [51] 0.993 | [52] 0.941 | [53] 0.974 | [54] 0.997 | [55] 0.946 | [56] 0.975 | [57] 0.929 | [58] 0.95 | [59] 1 | [60] 0.921 | [61] 0.994 | [62] 0.972 | [63] 0.988 | [64] 0.948 | [65] 0.994 | [66] 0.969 | [67] 0.996 | [68] 0.997 | [69] 0.979 | [70] 0.977 | [71] 0.98
active: [42] 0.688

CC(=O)c1ccc(Cl)c(N=Cc2cc(Br)cc(Br)c2O)c1
active: [1] 0.107 | [2] 0.0938 | [3] 0.0994 | [4] 0.112 | [5] 0.127 | [6] 0.104 | [7] 0.12 | [8] 0.118 | [9] 0.127 | [10] 0.402 | [11] 0.106 | [12] 0.303 | [13] 0.166 | [14] 0.621 | [15] 0.109 | [16] 0.115 | [17] 0.105 | [18] 0.0929 | [19] 0.0974 | [20] 0.0995 | [21] 0.0995 | [22] 0.102 | [23] 0.103 | [24] 0.128 | [25] 0.102 | [26] 0.141 | [27] 0.124 | [28] 0.134 | [29] 0.00344 | [30] 0.104 | [31] 0.141 | [32] 0.0977 | [33] 0.0879 | [34] 0.0892 | [35] 0.091 | [36] 0.12 | [37] 0.114 | [38] 0.0955 | [39] 0.112 | [40] 0.0908 | [41] 0.113 | [42] 0.161 | [43] 0.0941 | [44] -0.00302 | [45] 0.099 | [46] 0.0969 | [47] 0.0844 | [48] 0.0941 | [49] 0.0893 | [50] 0.103 | [51] 0.0859 | [52] 0.119 | [53] 0.0975 | [54] 0.0926 | [55] 0.103 | [56] 0.0827 | [57] 0.102 | [58] 0.0946 | [59] 0.102 | [60] 0.119 | [61] 0.0861 | [62] 0.105 | [63] 0.0925 | [64] 0.0963 | [65] 0.0856 | [66] 0.144 | [67] 0.0958 | [68] 0.0925 | [69] 0.106 | [70] 0.102 | [71] 0.102
